PPC-1+TRAIL kill – compounds killing PPC-1 cancer cells with TRAIL present, primary screen, TRAIL potentiator project, ATPLite luminescence, uHTS. PPC-1 cells + TRAIL, ATPLite viability luminescence. cell killing (% activity), % at 4 µM or 5 µM. 220,000 tested, 0.41% active. AID 1443, 2008;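 active means cell killing above 50% in the first pass at 4 µM, then a duplicate retest at 5 µM averaging 50% or more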;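 further: plate controls were cells with TRAIL plus DMSO for no effect and medium-only wells lacking cells for full effect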
STAT3 blocker – IL-6 driven STAT3 reporter inhibitors, primary screen, U3A cells, luciferase, luminescence, MLSCN library; IL-6 STAT3-luciferase reporter; host cell line lacks STAT1; inhibition, % at 5.5 µM; 190,000 tested, 0.89% active; AID 862, 2007;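 active means inhibition above the mean inhibition across all screened compounds plus 3 SD, cut at about 44% in these data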;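 further: 0% = DMSO only wells and 100% = 100 µM nifuroxazide control wells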
STAT1 blocker – STAT1 signaling inhibitors, primary screen, cell-based, HTS, luciferase reporter. NIH 3T3 STAT1-luciferase reporter, IFN-gamma, luminescence. inhibition, % at 5.5 µM. 200,000 tested, 0.35% active. AID 920, 2007;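 active means inhibition above a set limit, the mean inhibition across all tested compounds plus 3 SD, cut at about 34% in these data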;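 further: 0% = IFN-gamma with DMSO and 100% = IFN-gamma with 300 µM nifuroxazide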
Platelet DG rel – inhibitors of platelet dense granule secretion, primary screen, cell-based, MLPCN, human platelets | human platelet-rich plasma, SFLLRN dense granule ATP release, luminescence | inhibition, %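 (compounds screened at 7.5 µM in platelet-rich plasma)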 | AID 1663, 2009 | 300,000 tested, 0.22% active;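 active means mean replicate score, as percent of positive control, at or above 50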
C8 TRAIL sens – viability loss with TRAIL in NB7+C8 cells, primary screen, TRAIL sensitizer project, cell-based, ATPlite luminescence; inhibition (viability loss, TRAIL sensitization), % at 10 µM; 360,000 tested, 1% active;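 active means compounds causing at least 50% loss of cell viability in the single-dose screen, relative to plate controls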
PPC-1 tox – cytotoxicity in PPC-1 cells, confirmation, cytotoxicity control for TRAIL apoptosis potentiator project, cell-based, ATP content luminescence | PPC-1 viability, ATPlite luminescence, overnight | shares compounds with PPC-1+TRAIL kill | AID 1447, 2008 | cytotoxicity, % at 5 µM | 1,200 tested, 50% active;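 active means reconfirmed compounds whose average cytotoxicity reaches 50% or more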;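 further: 0% = DMSO-treated cells and 100% = wells holding medium but no cells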
Numbers without * were called inactive; . = no result shown. Compounds with a hit are over-represented: about 1.6% of the library has one in this group of screens.

SMILES	PPC-1+TRAIL kill	STAT3 blocker	STAT1 blocker	Platelet DG rel	C8 TRAIL sens	PPC-1 tox
Cc1cc([N+](=O)[O-])c2ccccc2[n+]1[O-]	94*	.	.	1	33	91*
O=C1C(=O)c2ccccc2-c2ccccc21	68*	18	-4	1	95*	63*
CC(C)N1CCN(Cc2ccc3c(c2)OCCO3)CC1CCO (stereo unspecified)	-9	0	-6	-2	-6	-6
O=c1[nH]c2ccccc2n1C1CCN(C(CCc2ccccc2)c2nnnn2C2CCCCC2)CC1 (stereo unspecified)	.	.	.	.	6	.
CSCCC(c1nnnn1Cc1ccccc1)N1CCC(n2c(=O)[nH]c3ccccc32)CC1 (stereo unspecified)	.	.	.	.	47	.
Cc1cccc(CN(C)C)c1OC(=O)N(C)C	1	17	5	2	-4	8
CC(=O)Nc1ccc(S(=O)(=O)N2Cc3ccccc3-n3nncc3C2)cc1	.	.	.	.	4	.
CN1CCN(c2ccc([N+](=O)[O-])c3no[n+]([O-])c23)CC1	78*	.	.	6	95*	80*
CNc1ccc2oc(C[C@H]3O[C@@]4(CC[C@H]3C)O[C@H]([C@H](C)C(=O)c3ccc[nH]3)[C@H](C)C[C@H]4C)nc2c1C(=O)O	44	.	.	28	83*	49
COc1cccc(C(c2nnnn2C2CCCCC2)N2CCC3(CC2)C(=O)NCN3c2ccccc2)c1OC (stereo unspecified)	.	.	.	.	2	.
O=P1(NCCCl)OCCC(OO)N1CCCl (stereo unspecified)	.	.	.	.	-1	.
O=C1NCN(c2ccccc2)C12CCN(C(c1ccnc3ccccc13)c1nnnn1C1CCCCC1)CC2 (stereo unspecified)	.	.	.	.	-22	.
C=C(C=O)C[C@@H]1C[C@H](O)C2OC3C[C@]4(C)OC5/C=C\CC6OC7C(CC=CCC6OC5CCCC4OC3CC2O1)OC1CC2OC3CC(=O)OC3C[C@@H](C)C[C@@]2(C)OC1C[C@@H]7C (stereo partly specified)	78*	.	.	2	.	77*
CN1C(=O)C(C2c3ccccc3C(=O)N2Cc2ccccc2)C(=O)N(C)C1=O (stereo unspecified)	-3	1	-4	-13	-5	-4
O=C(/C=C/c1ccccc1)N1Cc2ccccc2-n2nncc2C1	.	.	.	.	-3	.
CCOc1ccc(C2CC(c3c(O)n(C)c(=O)n(C)c3=O)=NN2)cc1 (stereo unspecified)	69*	.	.	2	74*	71*
NCCCN1CCN(c2ccccc2)CC1	0	.	.	0	7	.
Cc1nc2c(=O)n(C)c(=O)nc-2n(C)n1	66*	107*	92*	40	96*	62*
C[C@@H]([C@@H](O)c1ccccc1)N(C)C(=O)Cc1ccccc1	.	.	.	-2	-13	.
C[C@H]1CCC[C@H](O)CCCCCc2cc(O)cc(O)c2C(=O)O1	-8	28	1	1	3	.
CC(C)(C)n1nnnc1C(C1CC1)N1CCC(n2c(=O)[nH]c3ccccc32)CC1 (stereo unspecified)	.	.	.	.	8	.

Source: PubChem
